# Results filed as inconclusive are left out. Activity calls are given as the source filed them.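 How the source made its calls: active means compounds whose fitted half-maximal viability loss lies within twice the top dose at every treatment time; inconclusive means the three treatment times give differing calls; inactive means inactive at every treatment time.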
# Experiment: cytotoxicity in primary umbilical vein endothelium – cell-based, Alamar Blue fluorescence, 8-48 h, dry powder, cytotoxicity control for HRAS target identification, late-stage follow-up (AID 720612)
row,SMILES,outcome
1,CCC(=O)N(c1ccc(OC)c(Cl)c1)C(C(=O)NCCc1ccccc1)c1cccs1 (configuration not stated),inactive
2,Cc1onc(C(=O)N2CCN(C(c3ccncc3)c3ccncc3)CC2)c1[N+](=O)[O-],inactive

# Source: PubChem BioAssay AID720612 (Broad Institute, 2013)
